Assay outcomes from PubChem.
mHTT-CaM PPI inh – disrupts binding of mutant huntingtin to calmodulin; P42858; AlphaScreen His-mHTT/GST-CaM binding, luminescence; inhibition, % at 15 µM; 190,000 compounds, 3.6% hits;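 further: 0% = both proteins with DMSO and 100% = one protein alone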
Pf apPOL inh – Pf-apPOL DNA polymerase inhibition; Recombinant Pf-apPOL, molecular beacon fluorescence, 1.5 h; inhibition, % at 10 µM; 210,000 compounds, 0.25% hits
* = called active by the depositor; / = no result shown. Shown is part of a subset that was picked to be rich in hits. No stated cut-off is given here; in the data, active means inhibition above about 50%; inactive means the rest.

SMILES	mHTT-CaM PPI inh	Pf apPOL inh
Cc1cc(C)c(S(=O)(=O)N2CCC(c3noc(-c4ccccc4)n3)CC2)c(C)c1	100.3*	-1.7
CC1=NN(c2ccccc2)C(=O)/C1=C/c1cccnc1	4.0	-3.2
Cc1ccc(C2=NN(C(=O)CN3CCOCC3)C(c3ccccc3F)C2)cc1 (stereo unspecified)	39.5	-6.0
CC(C)(C)C(Cc1ccccc1)C(=O)O (stereo unspecified)	/	-4.5
O=C(NCc1ccccc1)c1cccc(N2CCNC(c3ccccc3)C2)n1 (stereo unspecified)	22.1	-23.0
O=[N+]([O-])c1cc([N+](=O)[O-])c2cccnc2c1Nc1ccc(N2CCOCC2)cc1	56.0*	-1.6
CN(C)c1ccc(C=NNC2=NCCN2)cc1	/	-2.9
Cc1cc(C(=O)NCc2cccnc2-c2ccc(F)cc2)no1	-5.1	-0.7
Cc1ccc(F)cc1NC(=O)Cn1[nH]c2c(cnc3ccc(F)cc32)c1=O	94.9*	0.7
CCOc1cccc2cc(C(N)=O)c(=NCc3ccccc3)oc12	-2.0	-1.2
O=C(c1cnn2c1NC(c1ccco1)CC2C(F)(F)F)N1CCN(c2ccccc2)CC1 (stereo unspecified)	30.0	-6.5
Cc1ccccc1N1CCN(Cc2cc3c(cc2[N+](=O)[O-])OCO3)CC1	18.6	3.0
Cc1cc(-c2nnc(NC(=O)c3ccc(S(=O)(=O)N(C)C)cc3)o2)c(C)o1	58.0*	-49.7
O=C(NCc1ccccn1)C1CC(=O)N(CCc2c[nH]c3ccc(Cl)cc23)C1 (stereo unspecified)	92.5*	-3.3
O=c1nc(SCc2c(F)cccc2Cl)c2c(n1Cc1ccco1)CCC2	-4.8	-3.2
COc1ccccc1[C@H]1C(c2cccc(Cl)c2)=NN(c2ccccc2)[C@@H]1CO	65.7*	-9.2
CCCCCCN1C[C@H](n2cc(C3CC3)nn2)[C@@H](O)C[C@@H]1c1ccc(OC)cc1	97.9*	-2.6
CN1CC(=Cc2ccco2)C(=O)C(=Cc2ccco2)C1	/	71.2*
CCOc1ccc(CN2C(=O)c3ccccc3C2C(=O)NCc2cccnc2)cc1OC (stereo unspecified)	1.0	-1.5
CNC(=O)Nc1ccc(C2(C(=O)N3CCN(c4ccccc4)CC3)CCC2)cc1	10.5	0.6
COc1ccc(-c2ncc3ccccn23)cc1OC	4.0	-2.2
O=C(Cc1cccc(F)c1)N1CCC2(CC1)Nc1ccccc1-n1cccc12	59.1*	1.4
O=C(Nc1nnc(-c2ccsc2)o1)c1ccccc1F	39.5	-5.0
COc1c(Cl)cc(/C=C2\C(=O)NN(c3ccccc3)C2=O)cc1Cl	96.0*	-6.2
COc1ccc(-c2c([C@H]3[C@@H]4C=CCC[C@@]4(C)C(=O)N3Cc3ccccc3)ccc3ccccc23)cc1OC	100.5*	0.7
SMILES	mHTT-CaM PPI inh	Pf apPOL inh
O=[N+]([O-])c1ccc(N=Cc2cc3c(cc2[N+](=O)[O-])OCO3)c(Br)c1	4.0	-7.4
Cc1ccc(S(=O)(=O)N2CCC(CCNC(=O)NC3CCCC3)CC2)cc1	36.1	-0.3
Cc1ccc(C(=O)CSc2nc(N)c(C#N)c(-c3cccs3)c2C#N)cc1	-0.9	-2.2
Fc1ccc2c(c1)C1C=CCC1C(c1ccc(Cl)cc1)N2 (stereo unspecified)	75.0*	-0.5
CCCc1cc(=O)[nH]c2nnc(SCc3ccc(C(=O)OC)o3)n12	-6.5	4.7
Cn1nccc1C(=O)Nc1ccc(Cl)cc1Cl	-11.0	-7.5
CCn1ncc(Br)c1C(=O)Nc1ccc(N(C)C)cc1	56.0*	-6.8
CC1=N/C(=C\c2ccc([N+](=O)[O-])cc2)C(=O)N1c1ccc(Cl)cc1C	15.0	-3.0
Nc1ccccc1N=Cc1cc(Br)cc(Cl)c1O	66.0*	1.9
CCOc1ccc(CNC(=O)C2CCCN(c3nc4ccccc4o3)C2)cc1 (stereo unspecified)	10.0	-15.3
Cc1cccn2c(=O)c3cc(C(=O)NC(C)c4ccccc4)c(=N)n(Cc4ccco4)c3nc12 (stereo unspecified)	51.0*	3.9
COc1ccc(OC)c(NC(=O)c2c(NCc3cccs3)sc3c2CCC(C)C3)c1 (stereo unspecified)	66.0*	-17.1
CC(C)S(=O)(=O)c1ccc(CC(=O)NCC(O)c2ccc(C(F)(F)F)cc2)cc1 (stereo unspecified)	-4.3	-4.9
CCC(C(=O)Nc1cccc(C)n1)c1ccccc1 (stereo unspecified)	-6.4	-4.9
